These results are taken from PubChem BioAssay (EPA / NIEHS).

What all share (conditions): mRNA level, 48 h; actives raise or lower the signal
Read-out in test [1]: ABC Transporter (ABCC3), ABCC3 (gene 8714)
Briefly: LTEA_HepaRG_ABCC3: Life Technologies and Expression Analysis (LTEA) Assay for ABC Transporter (ABCC3) using HepaRG (AID 2283462). An outline of the steps:
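Transcript level by TaqMan qRT-PCR, normalised to three housekeeping genes, fitted in both directions relative to vehicle. Chemicals tested in duplicate at eight half-log concentrations up to 100 uM for 48 h on HepaRG cells (0.5% DMSO).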

Read-out in test [2]: ABC Transporter (ABCB11), ABCB11 (gene 8647)
Briefly: LTEA_HepaRG_ABCB11: Life Technologies and Expression Analysis (LTEA) Assay for ABC Transporter (ABCB11) using HepaRG (AID 2283463). Summed up: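 ABCB11 transcript levels quantified by TaqMan qRT-PCR against three housekeeping genes after 48 h chemical exposure of HepaRG cultures. Concentrations up to 100 uM in half-log steps, 0.5% DMSO vehicle; both induction and suppression scored.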

Read-out in test [3]: ABC Transporter (ABCC2), ABCC2 (gene 1244)
Briefly: LTEA_HepaRG_ABCC2: Life Technologies and Expression Analysis (LTEA) Assay for ABC Transporter (ABCC2) using HepaRG (AID 2283464). An outline of the steps:
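Endpoint is ABCC2 transcript level from qRT-PCR, normalized to three housekeeping genes and fitted bidirectionally relative to DMSO. Human HepaRG cells received test chemical for 48 h at up to 100 uM (8 points, half-log steps, 0.5% DMSO), duplicate wells.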

Read-out in test [4]: Broad substrate specificity ATP-binding cassette transporter ABCG2 (Homo sapiens) (UniProt Q9UNQ0)
Kind of test: LTEA_HepaRG_ABCG2: Life Technologies and Expression Analysis (LTEA) Assay for ABC Transporter (ABCG2) using HepaRG (AID 2283465). An outline of the steps:
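ABCG2 transcript was quantified by TaqMan qRT-PCR against three housekeeping genes in HepaRG cells. Cells were treated in duplicate for 48 h across an 8-point half-log series up to 100 uM, with 0.5% DMSO vehicle. Gain or loss versus DMSO was fit.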

Read-out in test [5]: ATP-citrate lyase (ACLY), ACLY (gene 47)
Briefly: LTEA_HepaRG_ACLY: Life Technologies and Expression Analysis (LTEA) Assay for ATP-citrate lyase (ACLY) using HepaRG (AID 2283466). An outline of the steps: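 ACLY mRNA quantified by qRT-PCR on Fluidigm arrays against three housekeeping genes, after 48 h chemical treatment of HepaRG cells (top concentration 100 uM, half-log steps, 0.5% DMSO vehicle). Up- or down-regulation fitted relative to DMSO.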

Read-out in test [6]: Peroxisomal acyl-coenzyme A oxidase 1 (ACOX1) gene, ACOX1 (gene 51)
Briefly: LTEA_HepaRG_ACOX1: Life Technologies and Expression Analysis (LTEA) Assay for Peroxisomal acyl-coenzyme A oxidase 1 (ACOX1) gene using HepaRG (AID 2283467). An outline of the steps:
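ACOX1 transcript levels were quantified by TaqMan qRT-PCR against three housekeeping genes after 48 h chemical exposure of differentiated human HepaRG cells. Exposure used eight half-log steps topping at 100 uM, 0.5% DMSO vehicle, in duplicate. Bidirectional curve fits were made relative to DMSO.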

Read-out in test [7]: Alkaline Phosphatase, Placental (ALPP) gene, ALPP (gene 250)
Briefly: LTEA_HepaRG_ALPP: Life Technologies and Expression Analysis (LTEA) Assay for Alkaline Phosphatase, Placental (ALPP) gene using HepaRG (AID 2283468).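 On AC50: differentiated human HepaRG liver cells in serum-free induction medium.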 An outline of the steps:
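ALPP transcript level, measured by qRT-PCR and normalized to three housekeeping genes (ACTB, GAPDH, POLR2A), after 48 h dosing of differentiated HepaRG in serum-free induction medium. Top concentration 100 uM with half-log dilutions (8 points, 0.5% DMSO, duplicates); bidirectional fitting relative to DMSO.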

Read-out in test [8]: Bcl-2 (BAX) gene, BAX (gene 581)
Kind of test: LTEA_HepaRG_BAX: Life Technologies and Expression Analysis (LTEA) Assay for Bcl-2 (BAX) gene using HepaRG (AID 2283470). An outline of the steps: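 Cells were thawed, plated for 48 h, moved to serum-free induction medium and dosed for 48 h (highest concentration 100 uM, half-log steps, 0.5% DMSO). Total RNA was then analysed for BAX expression by qRT-PCR.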

Read-out in test [9]: adenosine kinase (ADK) gene, ADK (gene 132)
Kind of test: LTEA_HepaRG_ADK: Life Technologies and Expression Analysis (LTEA) Assay for adenosine kinase (ADK) gene using HepaRG (AID 2283471). Summed up:
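Read-out is ADK transcript level measured by qRT-PCR and normalised to three housekeeping genes. Cells are human HepaRG, dosed for 48 h at up to 100 uM in 0.5% DMSO. Gain or loss of signal is fitted against DMSO controls.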

Read-out in test [10]: Alpha-fetoprotein (AFP) gene, AFP (gene 174)
Briefly: LTEA_HepaRG_AFP: Life Technologies and Expression Analysis (LTEA) Assay for Alpha-fetoprotein (AFP) gene using HepaRG (AID 2283472). An outline of the steps:
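Chemicals were tested on differentiated HepaRG cells for 48 hours at eight concentrations up to 100 uM, with 0.5% DMSO as vehicle. AFP expression was then quantified by qRT-PCR and analyzed for gain or loss relative to DMSO.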

Read-out in test [11]: BCL2L11 (gene 10018)
Kind of test: LTEA_HepaRG_BCL2L11: Life Technologies and Expression Analysis (LTEA) Assay for Bcl-2 (BCL2L11) gene using HepaRG (AID 2283473). An outline of the steps:
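BCL2L11 transcript levels are measured by Fluidigm qRT-PCR, normalized to three housekeeping genes. HepaRG cultures were plated 48 h, then treated 48 h with test chemical (top 100 uM, half-log, 0.5% DMSO vehicle); curves were fitted bidirectionally against DMSO.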

Read-out in test [12]: Apolipoprotein A-V (APOA5) gene, APOA5 (gene 116519)
Briefly: LTEA_HepaRG_APOA5: Life Technologies and Expression Analysis (LTEA) Assay for Apolipoprotein A-V (APOA5) gene using HepaRG (AID 2283474). Summed up:
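APOA5 transcript levels were quantified by qRT-PCR, normalized to three housekeeping genes, after 48 h chemical treatment of HepaRG cells (8 points, 100 uM maximum, half-log steps, 0.5% DMSO). Curves fitted in both directions against vehicle.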

Read-out in test [13]: Apoptosis regulator Bcl-2 (Homo sapiens) (UniProt P10415)
Briefly: LTEA_HepaRG_BCL2: Life Technologies and Expression Analysis (LTEA) Assay for Bcl-2 gene using HepaRG (AID 2283475). Summed up: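 Plated human HepaRG cells are exposed to test chemicals for 48 h across eight concentrations from 100 uM downward in half-log steps (0.5% DMSO). BCL2 expression is then measured by qRT-PCR with housekeeping normalisation and fitted bidirectionally against vehicle.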

Read-out in test [14]: Caspase-3 (Homo sapiens) (UniProt P42574)
Briefly: LTEA_HepaRG_CASP3: Life Technologies and Expression Analysis (LTEA) Assay for cysteine-aspartic acid protease (CASP3) using HepaRG (AID 2283477). An outline of the steps: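 Expression of CASP3 was quantified by TaqMan qRT-PCR against three housekeeping genes (ACTB, GAPDH, POLR2A), bidirectionally versus 0.5% DMSO. HepaRG cultures received compounds in duplicate, top 100 uM with half-log steps, for 48 h in serum-free induction medium.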

Read-out in test [15]: Cytochrome P450 (CYP24A1), CYP24A1 (gene 1591)
Kind of test: LTEA_HepaRG_CYP24A1: Life Technologies and Expression Analysis (LTEA) Assay for Cytochrome P450 (CYP24A1) using HepaRG (AID 2283478). Summed up:
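mRNA of CYP24A1 quantified by TaqMan qRT-PCR (ACTB/GAPDH/POLR2A normalization) after 48 h chemical exposure of HepaRG cells, top concentration 100 uM, half-log steps, 0.5% DMSO vehicle, duplicates. Curves fitted bidirectionally against DMSO baseline.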

Read-out in test [16]: Cytochrome P450 (CYP1A2), CYP1A2 (gene 1544)
Kind of test: LTEA_HepaRG_CYP1A2: Life Technologies and Expression Analysis (LTEA) Assay for Cytochrome P450 (CYP1A2) using HepaRG (AID 2283479). Summed up: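 CYP1A2 transcript measured by TaqMan qRT-PCR against three housekeeping genes after 48-hour chemical exposure of HepaRG cells. Eight-point half-log series topping at 100 uM in 0.5% DMSO, duplicates; gain or loss fitted relative to vehicle.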

Read-out in test [17]: Cytochrome P450 (CYP2B6), CYP2B6 (gene 1555)
Kind of test: LTEA_HepaRG_CYP2B6: Life Technologies and Expression Analysis (LTEA) Assay for Cytochrome P450 (CYP2B6) using HepaRG (AID 2283481). Summed up: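 CYP2B6 transcript level quantified by qRT-PCR against three housekeeping genes, fitted bidirectionally relative to DMSO. HepaRG cultures received chemicals for 48 h, 8-point half-log series from 100 uM in 0.5% DMSO, duplicate wells, serum-free induction medium.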

Read-out in test [18]: Bcl-2 (BID) gene, BID (gene 637)
Briefly: LTEA_HepaRG_BID: Life Technologies and Expression Analysis (LTEA) Assay for Bcl-2 (BID) gene using HepaRG (AID 2283476). An outline of the steps: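 Cells are plated, cultured 48 h, switched to serum-free induction medium, then dosed 48 h (100 uM top, half-log steps, 0.5% DMSO). RNA is isolated and BID expression read by qRT-PCR.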

Read-out in test [19]: cysteine-aspartic acid protease (CASP8), CASP8 (gene 841)
Kind of test: LTEA_HepaRG_CASP8: Life Technologies and Expression Analysis (LTEA) Assay for cysteine-aspartic acid protease (CASP8) using HepaRG (AID 2283480). An outline of the steps:
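CASP8 transcript measured by TaqMan qRT-PCR with ACTB/GAPDH/POLR2A normalization, after 48 h chemical exposure of HepaRG cells in serum-free induction medium. Eight concentrations, top 100 uM, half-log steps, 0.5% DMSO vehicle; fits in both directions versus DMSO.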

The source made the active and inactive calls. How the source made its calls: active means hit-call score of the fitted dose curve at least 0.9, where 1 is the maximum; inactive means score below 0.9.

Sequence of Broad substrate specificity ATP-binding cassette transporter ABCG2 (Homo sapiens) (Q9UNQ0 whole entry, looked up): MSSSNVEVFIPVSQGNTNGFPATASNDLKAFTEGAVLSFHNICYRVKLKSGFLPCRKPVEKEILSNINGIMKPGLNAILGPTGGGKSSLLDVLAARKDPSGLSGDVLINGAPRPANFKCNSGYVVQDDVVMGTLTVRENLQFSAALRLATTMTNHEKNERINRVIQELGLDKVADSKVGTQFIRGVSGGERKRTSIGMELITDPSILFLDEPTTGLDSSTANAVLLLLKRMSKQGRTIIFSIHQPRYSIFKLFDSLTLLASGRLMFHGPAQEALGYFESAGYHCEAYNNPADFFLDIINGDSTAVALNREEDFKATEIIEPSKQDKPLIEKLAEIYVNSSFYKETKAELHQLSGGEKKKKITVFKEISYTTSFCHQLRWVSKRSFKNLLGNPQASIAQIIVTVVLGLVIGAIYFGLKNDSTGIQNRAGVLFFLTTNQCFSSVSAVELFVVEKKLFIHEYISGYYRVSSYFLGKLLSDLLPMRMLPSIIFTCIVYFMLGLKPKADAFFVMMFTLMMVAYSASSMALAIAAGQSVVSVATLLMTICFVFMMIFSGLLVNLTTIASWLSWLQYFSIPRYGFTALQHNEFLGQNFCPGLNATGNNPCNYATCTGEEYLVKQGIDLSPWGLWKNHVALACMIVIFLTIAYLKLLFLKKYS
Sequence of Caspase-3 (Homo sapiens) (P42574 whole entry, looked up): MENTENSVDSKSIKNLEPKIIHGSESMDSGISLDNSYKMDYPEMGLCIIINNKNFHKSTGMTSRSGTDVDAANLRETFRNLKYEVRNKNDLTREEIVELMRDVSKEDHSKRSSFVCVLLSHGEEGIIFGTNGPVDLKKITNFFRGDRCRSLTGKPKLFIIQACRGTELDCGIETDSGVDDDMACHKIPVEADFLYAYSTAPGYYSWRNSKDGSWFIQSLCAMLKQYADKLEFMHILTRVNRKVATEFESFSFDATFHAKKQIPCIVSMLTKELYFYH
Sequence of Apoptosis regulator Bcl-2 (Homo sapiens) (P10415 whole entry, looked up): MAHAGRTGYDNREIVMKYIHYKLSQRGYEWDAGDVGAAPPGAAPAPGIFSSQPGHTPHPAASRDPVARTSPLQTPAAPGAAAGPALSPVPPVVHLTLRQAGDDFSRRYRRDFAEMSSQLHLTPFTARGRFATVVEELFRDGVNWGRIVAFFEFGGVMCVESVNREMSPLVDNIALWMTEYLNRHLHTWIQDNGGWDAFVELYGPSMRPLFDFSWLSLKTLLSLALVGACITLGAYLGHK

What is called AC50 is the concentration giving half of the maximal activity seen. `O=[N+]([O-])c1cc(C(F)(F)F)c(Cl)c([N+](=O)[O-])c1Nc1ncc(C(F)(F)F)cc1Cl`: the AC50 in test [1] is 13.2 µM (active); in [2], 15.8 µM (active); in test [3] it was 67.9 µM (active); in [4], 50 µM (active); in [5], 50 µM (active); in test [6], 60.2 µM (active). Also, the AC50 in test [7] was 9.95 µM (active); in [9] it was 50 µM (active); in test [10], 23 µM (active); in [11] it was 66.3 µM (active); in test [16], 8.27 µM (active); in [17], 13 µM (active). The outcome in test [8], in test [12], in test [13], in [14] and in [15] was inactive.
Consider `COP(=O)(OC)SCn1c(=O)oc2cc(Cl)cnc21`, for which the call in [1], in [3], in [4], in [5], in test [6] and in test [7] was inactive. The molecule was classed as inactive in test [8], in test [9], in [10], in test [14], in [15] and in test [16]. Further, the half-maximal activity concentration (AC50) was 39.3 µM (active) in test [2]; 50 µM (active) in [11]; 0.282 µM (active) in test [12]; 50 µM (active) in test [13]; 50 µM (active) in test [17].
Consider `CN(C)NC(=O)CCC(=O)O`, for which the result in test [1], in [2], in [3], in test [4], in [5] and in [6] was inactive. Besides, the molecule was called inactive in [7], in test [8], in test [9], in test [10], in test [11] and in test [12]. For the same molecule, the call in test [13], in test [18], in test [14], in [15], in test [16] and in test [17] was inactive.
For the molecule `CCc1cnc(C2=NC(C)(C(C)C)C(=O)N2)c(C(=O)O)c1` (stereo not drawn), the molecule was classed as inactive in [1], in test [2], in test [3], in test [4], in [5] and in [6]. The result in test [7], in [8], in test [9], in [10], in test [11] and in [12] was inactive. Further, the molecule was called inactive in [13], in test [14], in [15], in test [16] and in [17].
Consider `CCOP(=S)(OCC)Oc1ccc2c(C)c(Cl)c(=O)oc2c1`, for which the molecule was classed as inactive in test [1], in test [2], in test [3], in test [5], in [6] and in test [8]. Besides, the molecule was called inactive in [9], in test [11], in test [12], in [13], in test [14] and in test [15]. The AC50 was 13.3 µM (active) in test [4]; 50 µM (active) in test [7]; 36.6 µM (active) in [10]; 4.03 µM (active) in test [16]; 2.49 µM (active) in test [17].
On to `CCc1cccc(C)c1N(C(=O)CCl)C(C)COC` (stereo not drawn), for which the outcome in test [1], in test [2], in [3], in test [4], in test [6] and in test [7] was inactive. For the same molecule, the outcome in [8], in [9], in test [11], in [12], in test [13] and in [14] was inactive. For the same molecule, the outcome in [15], in [16] and in test [19] was inactive. In addition, the AC50 is 77.1 µM (active) in test [10] and 14.2 µM (active) in [17].
